Experimental data from PubChem BioAssay (Tox21).
Results filed as inconclusive are left out. Calls of active or inactive are those of the source. Unless noted, the call rests on the fitted dose curve; in most records, active means well fitted curve in the direction sought with a large enough effect in the repeat runs; inconclusive means weak or mixed curves; inactive means no such curve, though single readings can be large; an effect the other way counts as inactive or inconclusive.

How the values were obtained:
[1] = target: Estrogen receptor (Homo sapiens) (UniProt P03372); experiment: qHTS assay to identify small molecule antagonists of the estrogen receptor alpha (ER-alpha) signaling pathway using the BG1 cell line in the presence of 0.1 nM 17-beta-estradiol (AID 1259244); further: nearly all actives have a fitted effect of over 50% in size
Summary of the method: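 VM7Luc4E2; 4xERE-luciferase; 0.1 nM E2 final; 22 h co-incubation, 37C; ONE-Glo luminescence after 30 min at room temperature.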

[2] = qHTS assay to identify small molecule HDAC inhibitors (AID 1259364);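 further: wild-type HCT-116 cells with endogenous class I/II HDAC activity; top concentration of the series differs between compounds; nearly all actives have a fitted effect of over 45% in size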
Summary of the method: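 Relative class I and II HDAC activity is taken from the luminogenic signal in HCT-116 cells, with compound exposure 2 hr and reagent development 30 min at room temperature.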

[3] = qHTS assay to identify small molecule HDAC inhibitors - cell viability counter screen (AID 1259365); further: series mostly up to about 92 µM; nearly all actives have a fitted effect of over 50% in size
Summary of the method: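 Following a 2hr exposure of overnight-plated wild-type HCT-116 cells to DMSO-delivered compounds, CellTiter-Glo was added and luminescence recorded after 30min at room temperature.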

[4] = qHTS assay to identify small molecule agonists of the sonic hedgehog signaling (Shh) pathway - cell viability counter screen (AID 1259366); further: nearly all actives have a fitted effect of over 50% in size
Summary of the method: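 After a 4hr attachment at 37C, NIH/3T3 cells bearing an integrated Gli1-driven luciferase reporter were dosed with compounds. Treatment lasted 24hr, with the final hour including CellTiter-Fluor for a fluorescence viability measurement.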

[5] = qHTS assay to identify small molecule antagonists of the sonic hedgehog signaling (Shh) pathway - cell viability counter screen (AID 1259367); further: nearly all actives have a fitted effect of over 55% in size
Summary of the method: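 After a 4 hr settling period, 3T3 Gli1-Luc cells were treated with DMSO-dissolved chemicals and conditioned medium, kept 24 hr at 37C in 5% CO2, and assayed for viability by CellTiter-Fluor fluorescence following 1 hr reagent incubation.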

[6] = qHTS assay to identify small molecule agonists of the sonic hedgehog signaling (Shh) pathway (AID 1259368; calls by dose curve;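 further: NIH/3T3-derived 3T3Gli1-Luc cells carrying a stable Gli1-driven firefly luciferase reporter; series mostly up to about 92 µM; nearly all actives have a fitted effect of over 15% in size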)
Summary of the method: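 Mouse fibroblast (NIH/3T3) reporter cells with stably integrated Gli1-Luc were treated 24 hr with compound; firefly luciferase luminescence served as the read-out.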

[7] = qHTS assay to identify small molecule antagonists of the sonic hedgehog signaling (Shh) pathway (AID 1259369; calls by dose curve; further: nearly all actives have a fitted effect of over 45% in size)
Summary of the method: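 Conditioned medium drives Shh signalling in 3T3Gli1-Luc cells; compounds in DMSO co-applied, 24hr at 37 C, then luciferase luminescence.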

[8] = target: Estrogen receptor beta (Homo sapiens) (UniProt Q92731); experiment: qHTS assay to identify small molecule agonists of the estrogen receptor beta (ER-beta) signaling pathway (AID 1259377; active means well fitted activation curve with a large enough effect in the signal ratio in the repeat runs, not every such curve was filed as active; the % refers to the signal ratio)
Summary of the method: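 In HEK293T cells bearing a UAS-beta-lactamase reporter under ER-beta control, DMSO-delivered compounds were incubated for 16 hr at 37C. Activity was detected as fluorescence 2 hours after LiveBLAzer B/G FRET substrate addition.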

[9] = target: Estrogen receptor beta (Homo sapiens) (UniProt Q92731); experiment: qHTS assay to identify small molecule antagonists of the estrogen receptor beta (ER-beta) signaling pathway (AID 1259378; active means well fitted inhibition curve with a large enough effect in the signal ratio in the repeat runs, not every such curve was filed as active; the % refers to the signal ratio)
Summary of the method: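 ER-beta-UAS-bla HEK293T (GripTite) cells in 2% charcoal-stripped FBS medium were preincubated 6 hr at 37C, dosed with compound, then stimulated with 1 nM E2 (final) for 16 hr; beta-lactamase reporter read by B/G FRET fluorescence after 2 hr substrate loading.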

[10] = qHTS assay to identify small molecule agonists of the androgen receptor (AR) signaling pathway in the presence of an antagonist - cell viability counter screen (AID 1259379);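 further: MDA-kb2 human breast cancer cells carrying an MMTV luciferase reporter; series mostly up to about 92 µM; nearly all actives have a fitted effect of over 25% in size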
Summary of the method: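 A CellTiter-Fluor read-out measured viability of MDA-kb2 reporter cells (MMTV promoter with AR and GR response elements). Treatment: nilutamide 3.0uM final with compounds at 15 concentrations, 16 hr, 37C, 0% CO2.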

[11] = qHTS assay to identify small molecule agonists of the estrogen receptor beta (ER-beta) signaling pathway - cell viability counter screen (AID 1259380); further: nearly all actives have a fitted effect of over 30% in size
Summary of the method: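 Cells used were ER-beta-UAS-bla HEK293T in medium with 2% charcoal-stripped FBS. They were treated for 16 hr at 37C. Viability came from CellTiter-Glo luminescence.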

[12] = qHTS assay to identify small molecule antagonists of the estrogen receptor beta (ER-beta) signaling pathway - cell viability counter screen (AID 1259382); further: series mostly up to about 92 µM; nearly all actives have a fitted effect of over 55% in size
Summary of the method: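 Agonist-stimulated (1nM E2) ER-beta-UAS-bla HEK293T cells are incubated with library compounds for 16 hr at 37C. Cell viability is then assessed in the reporter-assay wells by adding CellTiter-Glo and reading luminescence after 30 min.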

[13] = target: Estrogen receptor (Homo sapiens) (UniProt P03372); experiment: qHTS assay to identify small molecule agonists of the estrogen receptor alpha (ER-alpha) signaling pathway in the presence of an antagonist (AID 1259383; calls by dose curve; further: top concentration of the series differs between compounds; nearly all actives have a fitted effect of over 15% in size)
Summary of the method: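 Using VM7Luc4E2 cells seeded 24hr before treatment, antagonist ICI-182,780 (10.0nM final) was added, followed by compounds at 15 concentrations. Plates incubated 22hr; ONE-Glo luminescence quantified reporter activity.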

[14] = qHTS assay to identify small molecule agonists or antagonists of the thyroid stimulating hormone receptor (TSHR) signaling pathway - wild type cell line counter screen (AID 1259384; calls by dose curve)
Summary of the method: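 Wild-type HEK293 cells were plated 18 h at 37 C/5% CO2, pin-dosed with compound plus Ro20-1724 medium, held 30 min at room temperature, then given cAMP-d2 and anti-cAMP-cryptate; fluorescence was read after 1 h. Fifteen concentrations, triplicate.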

[15] = target: Thyrotropin receptor (Homo sapiens) (UniProt P16473); experiment: qHTS assay to identify small molecule antagonists of the thyroid stimulating hormone receptor (TSHR) signaling pathway (AID 1259385; calls by dose curve; further: nearly all actives have a fitted effect of over 20% in size)
Summary of the method: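 TSHR-HEK293 cells were plated and held 18 h at 37C/5% CO2, then given compound plus Ro20-1724 and stimulated with TSH at 1.5 ng/mL final. After 30 min at room temperature, cAMP was detected with cAMP-d2/anti-cAMP-cryptate (1 h) by fluorescence.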

[16] = qHTS assay to identify small molecule agonists of the estrogen receptor alpha (ER-alpha) signaling pathway in the presence of an antagonist - cell viability counter screen (AID 1259386);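 further: series mostly up to about 92 µM; cells exposed to compounds for 22 h at 37 °C before the viability read; nearly all actives have a fitted effect of over 30% in size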
Summary of the method: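 ICI-182,780 at 10.0nM final accompanies the compound titration (15 concentrations, 22hr, 37C) on VM7Luc4E2 cells. The CellTiter-Fluor fluorescence readout runs in the same wells as the luciferase assay.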

[17] = target: Progesterone receptor (Homo sapiens) (UniProt P06401); experiment: qHTS assay to identify small molecule agonists of the progesterone receptor (PR) signaling pathway (AID 1346784; calls by dose curve; further: nearly all actives have a fitted effect of over 30% in size)
Summary of the method: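 Using charcoal-stripped serum (2%) to limit endogenous steroids, PR-UAS-bla HEK 293T cells received compounds for 16 hr at 37C after 6 hr plating; beta-lactamase FRET fluorescence was recorded following 2 hr substrate loading at room temperature.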

[18] = target: Progesterone receptor (Homo sapiens) (UniProt P06401); experiment: qHTS assay to identify small molecule antagonists of the progesterone receptor (PR) signaling pathway (AID 1346795; active means well fitted inhibition curve with a large enough effect in the signal ratio in the repeat runs, not every such curve was filed as active; the % refers to the signal ratio)
Summary of the method: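 Inhibition of R5020-induced (1 nM final) beta-lactamase reporter signal in PR-UAS-bla HEK293T cells was scored by FRET fluorescence after overnight (16 hr) compound treatment.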

[19] = qHTS assay to identify small molecule phospholipidosis (PLD) inducers (AID 1259344; active means well fitted curve in the direction sought with a large enough effect; an effect the other way counts as inactive or inconclusive)
Summary of the method: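 HepG2 cells grown on collagen I take up LipidTOX Red while exposed to compound for 24 h; after fixation they are imaged at 20x and pit metrics are extracted.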

[20] = target: Androgen receptor (Homo sapiens) (UniProt P10275); experiment: qHTS assay to identify small molecule agonists of the androgen receptor (AR) signaling pathway in the presence of an antagonist (AID 1259381; calls by dose curve; further: nearly all actives have a fitted effect of over 15% in size)
Summary of the method: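 Using human MDA-kb2 cells with an MMTV promoter–luciferase construct (AR and GR response elements), agonist activity is scored under 3.0uM nilutamide (final) co-treatment; 16hr incubation, 37C, luminescence readout via ONE-Glo.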

Measured: Potency

Chain of Estrogen receptor beta (Homo sapiens) (Q92731 whole entry, looked up): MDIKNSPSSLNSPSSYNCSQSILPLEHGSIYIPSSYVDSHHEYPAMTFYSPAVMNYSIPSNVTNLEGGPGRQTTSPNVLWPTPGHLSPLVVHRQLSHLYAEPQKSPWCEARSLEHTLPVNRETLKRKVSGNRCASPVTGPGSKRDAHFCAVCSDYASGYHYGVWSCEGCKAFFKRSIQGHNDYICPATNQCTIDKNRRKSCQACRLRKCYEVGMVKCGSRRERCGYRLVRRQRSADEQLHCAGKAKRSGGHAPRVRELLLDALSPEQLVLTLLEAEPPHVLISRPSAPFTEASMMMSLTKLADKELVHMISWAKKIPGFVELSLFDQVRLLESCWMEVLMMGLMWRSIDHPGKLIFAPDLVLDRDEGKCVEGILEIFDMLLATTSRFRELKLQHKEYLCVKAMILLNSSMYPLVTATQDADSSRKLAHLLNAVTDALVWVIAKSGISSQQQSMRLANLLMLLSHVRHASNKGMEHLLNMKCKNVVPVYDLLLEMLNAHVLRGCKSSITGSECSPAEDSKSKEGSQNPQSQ
Chain of Progesterone receptor (Homo sapiens) (P06401 whole entry, looked up): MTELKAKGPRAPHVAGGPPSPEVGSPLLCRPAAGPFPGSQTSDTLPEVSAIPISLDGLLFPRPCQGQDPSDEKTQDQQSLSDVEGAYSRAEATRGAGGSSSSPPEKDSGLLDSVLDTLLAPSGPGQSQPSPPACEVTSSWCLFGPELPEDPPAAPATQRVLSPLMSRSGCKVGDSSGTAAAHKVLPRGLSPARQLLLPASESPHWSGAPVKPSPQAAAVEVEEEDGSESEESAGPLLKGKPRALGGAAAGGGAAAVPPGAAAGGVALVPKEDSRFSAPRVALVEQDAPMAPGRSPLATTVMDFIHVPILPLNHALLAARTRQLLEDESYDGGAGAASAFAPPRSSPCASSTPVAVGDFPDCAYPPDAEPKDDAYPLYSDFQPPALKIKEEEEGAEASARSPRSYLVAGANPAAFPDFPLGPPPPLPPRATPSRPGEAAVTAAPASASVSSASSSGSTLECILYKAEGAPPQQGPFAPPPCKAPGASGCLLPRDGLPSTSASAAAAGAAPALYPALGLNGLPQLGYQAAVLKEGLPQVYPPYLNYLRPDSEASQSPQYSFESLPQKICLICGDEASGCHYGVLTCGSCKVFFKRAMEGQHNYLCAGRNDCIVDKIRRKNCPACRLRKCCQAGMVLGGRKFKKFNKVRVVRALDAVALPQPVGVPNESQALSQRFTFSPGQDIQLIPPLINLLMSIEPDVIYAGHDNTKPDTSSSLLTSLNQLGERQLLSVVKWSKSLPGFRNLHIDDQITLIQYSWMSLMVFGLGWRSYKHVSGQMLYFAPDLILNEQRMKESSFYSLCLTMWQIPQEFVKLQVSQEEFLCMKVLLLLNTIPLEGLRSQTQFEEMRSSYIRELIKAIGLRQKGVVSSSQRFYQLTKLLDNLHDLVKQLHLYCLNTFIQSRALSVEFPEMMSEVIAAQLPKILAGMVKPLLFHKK
Chain of Estrogen receptor (Homo sapiens) (P03372 whole entry, looked up): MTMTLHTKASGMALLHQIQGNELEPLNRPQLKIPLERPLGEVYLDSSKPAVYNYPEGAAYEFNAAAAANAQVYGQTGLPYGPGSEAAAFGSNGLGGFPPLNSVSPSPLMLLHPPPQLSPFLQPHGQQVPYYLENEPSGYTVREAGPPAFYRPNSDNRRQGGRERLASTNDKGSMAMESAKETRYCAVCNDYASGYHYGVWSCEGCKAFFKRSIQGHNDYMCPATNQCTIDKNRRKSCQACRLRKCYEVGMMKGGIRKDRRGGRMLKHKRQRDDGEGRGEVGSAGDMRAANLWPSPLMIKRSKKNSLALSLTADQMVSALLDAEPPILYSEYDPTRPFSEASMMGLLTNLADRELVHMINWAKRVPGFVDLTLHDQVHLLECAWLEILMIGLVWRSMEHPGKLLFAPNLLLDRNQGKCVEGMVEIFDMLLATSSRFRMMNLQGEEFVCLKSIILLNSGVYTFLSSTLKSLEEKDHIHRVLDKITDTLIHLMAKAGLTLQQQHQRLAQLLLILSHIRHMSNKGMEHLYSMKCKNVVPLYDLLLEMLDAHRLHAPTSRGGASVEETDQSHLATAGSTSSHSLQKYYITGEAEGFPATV
Chain of Thyrotropin receptor (Homo sapiens) (P16473 whole entry, looked up): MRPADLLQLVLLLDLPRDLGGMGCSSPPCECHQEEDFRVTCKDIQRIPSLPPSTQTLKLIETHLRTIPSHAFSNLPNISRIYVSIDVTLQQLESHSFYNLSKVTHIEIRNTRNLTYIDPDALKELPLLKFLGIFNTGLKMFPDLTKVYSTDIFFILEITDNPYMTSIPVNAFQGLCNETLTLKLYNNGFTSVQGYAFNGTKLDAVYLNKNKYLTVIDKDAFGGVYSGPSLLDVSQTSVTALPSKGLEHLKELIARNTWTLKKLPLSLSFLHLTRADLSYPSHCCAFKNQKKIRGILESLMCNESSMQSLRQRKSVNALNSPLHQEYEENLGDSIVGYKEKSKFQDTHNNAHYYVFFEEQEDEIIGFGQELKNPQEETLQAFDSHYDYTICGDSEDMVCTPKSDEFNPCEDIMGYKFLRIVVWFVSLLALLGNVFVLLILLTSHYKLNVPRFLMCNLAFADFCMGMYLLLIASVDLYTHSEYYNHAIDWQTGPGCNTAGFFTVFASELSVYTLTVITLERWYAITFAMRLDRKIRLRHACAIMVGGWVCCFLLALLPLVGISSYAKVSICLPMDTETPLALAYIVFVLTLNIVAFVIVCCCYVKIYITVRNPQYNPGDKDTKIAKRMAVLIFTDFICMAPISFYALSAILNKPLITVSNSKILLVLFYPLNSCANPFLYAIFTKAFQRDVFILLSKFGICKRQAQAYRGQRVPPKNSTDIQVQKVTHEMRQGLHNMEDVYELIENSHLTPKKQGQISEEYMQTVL
Chain of Androgen receptor (Homo sapiens) (P10275 whole entry, looked up): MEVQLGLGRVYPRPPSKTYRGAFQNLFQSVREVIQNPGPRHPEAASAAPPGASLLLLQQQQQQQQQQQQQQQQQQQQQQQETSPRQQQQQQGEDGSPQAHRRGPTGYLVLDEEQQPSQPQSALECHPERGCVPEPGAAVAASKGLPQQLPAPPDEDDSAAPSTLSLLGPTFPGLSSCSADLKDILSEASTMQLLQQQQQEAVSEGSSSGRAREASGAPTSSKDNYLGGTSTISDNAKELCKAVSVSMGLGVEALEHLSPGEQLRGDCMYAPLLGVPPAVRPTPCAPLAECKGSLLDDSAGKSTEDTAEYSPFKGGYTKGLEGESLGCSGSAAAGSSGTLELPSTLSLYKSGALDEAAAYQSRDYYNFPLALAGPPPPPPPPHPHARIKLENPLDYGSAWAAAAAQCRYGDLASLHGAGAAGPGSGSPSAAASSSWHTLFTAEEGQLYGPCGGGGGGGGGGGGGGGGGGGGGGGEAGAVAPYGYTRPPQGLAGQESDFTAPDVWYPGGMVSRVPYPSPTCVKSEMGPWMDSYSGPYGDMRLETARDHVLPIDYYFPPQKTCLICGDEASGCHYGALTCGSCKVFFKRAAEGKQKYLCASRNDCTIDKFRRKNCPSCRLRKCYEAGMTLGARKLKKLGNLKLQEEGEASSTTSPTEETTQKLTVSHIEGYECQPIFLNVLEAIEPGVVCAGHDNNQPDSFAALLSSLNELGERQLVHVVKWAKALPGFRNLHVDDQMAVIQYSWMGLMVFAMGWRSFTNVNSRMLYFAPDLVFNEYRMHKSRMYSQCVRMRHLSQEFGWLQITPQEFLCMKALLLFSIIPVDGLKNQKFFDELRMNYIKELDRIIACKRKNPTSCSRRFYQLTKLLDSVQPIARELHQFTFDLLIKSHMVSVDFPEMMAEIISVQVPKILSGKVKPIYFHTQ

Cc1ccccc1O
inactive: [1] | [2] | [3] | [4] | [5] | [6] | [7] | [8] | [9] | [10] | [11] | [12] | [13] | [14] | [15] | [16] | [17] | [18]

c1ccc(OP(Oc2ccccc2)Oc2ccccc2)cc1
inactive: [1] | [2] | [3] | [4] | [5] | [6] | [7] | [8] | [9] | [10] | [11] | [12] | [13] | [14] | [15] | [16] | [17] | [18]

O=C(NC(=O)c1c(F)cccc1F)Nc1cc(Cl)c(OC(F)(F)C(F)C(F)(F)F)cc1Cl (centres undefined)
inactive: [1] | [19] | [2] | [3] | [4] | [5] | [6] | [7] | [8] | [9] | [10] | [11] | [20] | [12] | [13] | [14] | [15] | [16] | [17]

C1CC2OC2CC1C1CO1 (centres undefined)
inactive: [1] | [2] | [3] | [4] | [5] | [6] | [7] | [8] | [9] | [10] | [11] | [12] | [13] | [14] | [15] | [16] | [17] | [18]

COP(N)(=O)SC (centres undefined)
inactive: [1] | [2] | [3] | [4] | [5] | [6] | [7] | [8] | [9] | [10] | [11] | [12] | [13] | [14] | [15] | [16] | [17] | [18]

CC(C)=C[C@@H]1[C@@H](C(=O)OCc2coc(Cc3ccccc3)c2)C1(C)C
inactive: [1] | [19] | [2] | [3] | [4] | [5] | [6] | [10] | [11] | [12] | [13] | [14] | [16] | [17] | [18]

Nc1c(Cl)c(Cl)nc(C(=O)O)c1Cl
inactive: [1] | [2] | [3] | [4] | [5] | [6] | [7] | [8] | [9] | [10] | [11] | [12] | [13] | [14] | [15] | [16] | [17] | [18]
